Data as given in PubChem BioAssay AID1159580 (chemical genetic matrix, 2015).
The whole screen tested about 5,500 compounds, of which about 2,000 (36%) were called active. About 18% were inconclusive and are not listed. No stated cut-off is given here; in the data, active means normalized growth mostly below about 0.91 (no sharp cut-off); inconclusive means no clear call, values can overlap the other calls; inactive means mostly above about 0.92. The list shows a part of the results.

Assay: chemical genetic growth profiling, strain panel (AID 1159580);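 further: tested at 20 µM; growth read once vehicle control cultures reached saturation at 30 °C; 1 = growth at the plate median or of vehicle wells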
Details: growth OD

Measured: normalized growth

CC(C)CCCC(C)[C@H]1CCC2C3CC=C4C[C@@H](O)CC[C@]4(C)C3CC[C@@]21C (some centres undefined)
inactive: S. cerevisiae deletion strains, locus YJR075W, strain HOC1, stronger effect = lower value 1.02 | S. cerevisiae deletion strains, locus YKL009W, strain mrt4, stronger effect = lower value 0.99 | S. cerevisiae deletion strains, locus YKL068W, stronger effect = lower value 1 | S. cerevisiae deletion strains, locus YKL085W, strain MDH1 (second series), stronger effect = lower value 0.999 | S. cerevisiae deletion strains, locus YKL085W, strain MDH1, stronger effect = lower value 0.999 | S. cerevisiae deletion strains, locus YKL160W, strain elf1, stronger effect = lower value 1.01 | S. cerevisiae deletion strains, locus YKL190W, strain CNB1, stronger effect = lower value 1.01 | S. cerevisiae deletion strains, locus YKR001C, strain vps1, stronger effect = lower value 0.985 | S. cerevisiae deletion strains, locus YKR026C, strain gcn3, stronger effect = lower value 0.988 | S. cerevisiae deletion strains, locus YKR091W, strain srl3, stronger effect = lower value 0.981 | S. cerevisiae deletion strains, locus YLL001W, strain dnm1, stronger effect = lower value 1 | S. cerevisiae deletion strains, locus YLL026W, stronger effect = lower value 0.993 | S. cerevisiae deletion strains, locus YLL041C, strain sdh2, stronger effect = lower value 0.968 | S. cerevisiae deletion strains, locus YLR027C, strain aat2, stronger effect = lower value 0.981 | S. cerevisiae deletion strains, locus YLR039C, strain RIC1, stronger effect = lower value 1.02 | S. cerevisiae deletion strains, locus YLR058C, strain SHM2, stronger effect = lower value 1.01 | S. cerevisiae deletion strains, locus YLR102C, strain apc9, stronger effect = lower value 0.995 | S. cerevisiae deletion strains, locus YLR113W, strain HOG1, stronger effect = lower value 1.04 | S. cerevisiae deletion strains, locus YLR221C, strain rsa3, stronger effect = lower value 1.08 | S. cerevisiae deletion strains, locus YLR258W, strain gsy2, stronger effect = lower value 1 | S. cerevisiae deletion strains, locus YLR262C, strain YPT6 (second series), stronger effect = lower value 0.987 | S. cerevisiae deletion strains, locus YLR262C, strain YPT6, stronger effect = lower value 1.02 | S. cerevisiae deletion strains, locus YLR268W, strain sec22, stronger effect = lower value 0.963 | S. cerevisiae deletion strains, locus YLR320W, strain mms22, stronger effect = lower value 1.01 | S. cerevisiae deletion strains, locus YLR330W, strain CHS5, stronger effect = lower value 1.02 | S. cerevisiae deletion strains, locus YLR342W, strain FKS1 (second series), stronger effect = lower value 1.02 | S. cerevisiae deletion strains, locus YLR342W, strain FKS1, stronger effect = lower value 0.968 | S. cerevisiae deletion strains, locus YLR357W, strain rsc2, stronger effect = lower value 0.983 | S. cerevisiae deletion strains, locus YLR370C, strain arc18, stronger effect = lower value 0.974 | S. cerevisiae deletion strains, locus YLR371W, strain rom2, stronger effect = lower value 0.988 | S. cerevisiae deletion strains, locus YLR384C, strain iki3, stronger effect = lower value 0.97 | S. cerevisiae deletion strains, locus YLR418C, strain cdc73, stronger effect = lower value 1 | S. cerevisiae deletion strains, locus YML016C, strain PPZ1, stronger effect = lower value 1.01 | S. cerevisiae deletion strains, locus YML032C, strain rad52, stronger effect = lower value 1 | S. cerevisiae deletion strains, locus YML120C, strain ndi1, stronger effect = lower value 0.975 | S. cerevisiae deletion strains, locus YML124C, strain tub3, stronger effect = lower value 0.999 | S. cerevisiae deletion strains, locus YMR058W, strain fet3, stronger effect = lower value 0.972 | S. cerevisiae deletion strains, locus YMR078C, strain ctf18, stronger effect = lower value 0.999 | S. cerevisiae deletion strains, locus YMR125W, strain sto1, stronger effect = lower value 0.94 | S. cerevisiae deletion strains, locus YMR129W, stronger effect = lower value 0.975 | S. cerevisiae deletion strains, locus YMR205C, strain PFK2, stronger effect = lower value 1 | S. cerevisiae deletion strains, locus YMR223W, strain ubp8, stronger effect = lower value 1.02 | S. cerevisiae deletion strains, locus YMR231W, strain pep5, stronger effect = lower value 0.967 | S. cerevisiae deletion strains, locus YMR263W, strain SAP30, stronger effect = lower value 1.02 | S. cerevisiae deletion strains, locus YMR307W, strain GAS1, stronger effect = lower value 1.04 | S. cerevisiae deletion strains, locus YNL067W, strain RPL9B, stronger effect = lower value 1 | S. cerevisiae deletion strains, locus YNL071W, strain lat1, stronger effect = lower value 0.966 | S. cerevisiae deletion strains, locus YNL183C, strain NPR1, stronger effect = lower value 0.962 | S. cerevisiae deletion strains, locus YNL209W, strain ssb2, stronger effect = lower value 0.98 | S. cerevisiae deletion strains, locus YNL233W, strain BNI4, stronger effect = lower value 1.02 | S. cerevisiae deletion strains, locus YNL248C, strain rpa49, stronger effect = lower value 0.963 | S. cerevisiae deletion strains, locus YNL250W, strain rad50, stronger effect = lower value 1.02 | S. cerevisiae deletion strains, locus YNL271C, strain bni1, stronger effect = lower value 0.994 | S. cerevisiae deletion strains, locus YNL298W, strain CLA4, stronger effect = lower value 0.995 | S. cerevisiae deletion strains, locus YNL307C, strain MCK1, stronger effect = lower value 0.987 | S. cerevisiae deletion strains, locus YNL322C, strain KRE1 (second series), stronger effect = lower value 0.964 | S. cerevisiae deletion strains, locus YNL322C, strain KRE1, stronger effect = lower value 1.01 | S. cerevisiae deletion strains, locus YNR049C, strain mso1, stronger effect = lower value 0.981 | S. cerevisiae deletion strains, locus YNR052C, strain pop2, stronger effect = lower value 0.99 | S. cerevisiae deletion strains, locus YOL012C, strain htz1 0.694 | S. cerevisiae deletion strains, locus YOL147C, strain pex11, stronger effect = lower value 0.99 | S. cerevisiae deletion strains, locus YOR001W, strain rrp6, stronger effect = lower value 0.99 | S. cerevisiae deletion strains, locus YOR061W, strain CKA2, stronger effect = lower value 1.01 | S. cerevisiae deletion strains, locus YOR069W, strain VPS5, stronger effect = lower value 1.01 | S. cerevisiae deletion strains, locus YOR070C, strain gyp1, stronger effect = lower value 1.07 | S. cerevisiae deletion strains, locus YOR080W, strain dia2, stronger effect = lower value 0.991 | S. cerevisiae deletion strains, locus YOR083W, strain WHI5, stronger effect = lower value 1.03 | S. cerevisiae deletion strains, locus YOR106W, strain vam3, stronger effect = lower value 0.988 | S. cerevisiae deletion strains, locus YOR136W, strain idh2, stronger effect = lower value 0.99 | S. cerevisiae deletion strains, locus YOR144C, strain elg1, stronger effect = lower value 0.986 | S. cerevisiae deletion strains, locus YOR184W, strain ser1, stronger effect = lower value 0.984 | S. cerevisiae deletion strains, locus YOR231W, strain MKK1, stronger effect = lower value 1.03 | S. cerevisiae deletion strains, locus YOR265W, strain rbl2, stronger effect = lower value 0.989 | S. cerevisiae deletion strains, locus YOR270C, strain vph1, stronger effect = lower value 0.901 | S. cerevisiae deletion strains, locus YOR290C, strain snf2, stronger effect = lower value 0.987 | S. cerevisiae deletion strains, locus YOR316C, strain cot1, stronger effect = lower value 0.987 | S. cerevisiae deletion strains, locus YPL051W, strain arl3, stronger effect = lower value 1.03 | S. cerevisiae deletion strains, locus YPL055C, strain LGE1, stronger effect = lower value 1.03 | S. cerevisiae deletion strains, locus YPL078C, strain atp4, stronger effect = lower value 0.98 | S. cerevisiae deletion strains, locus YPL106C, strain sse1, stronger effect = lower value 0.999 | S. cerevisiae deletion strains, locus YPL240C, strain hsp82, stronger effect = lower value 0.985 | S. cerevisiae deletion strains, locus YPL241C, strain CIN2, stronger effect = lower value 1.01 | S. cerevisiae deletion strains, locus YPL256C, strain CLN2, stronger effect = lower value 1.01 | S. cerevisiae deletion strains, locus YPR119W, strain clb2, stronger effect = lower value 0.992 | S. cerevisiae deletion strains, locus YPR141C, strain kar3, stronger effect = lower value 0.995 | S. cerevisiae deletion strains, locus YPR163C, strain tif3, stronger effect = lower value 0.988 | S. cerevisiae deletion strains, locus YPR167C, strain met16, stronger effect = lower value 0.995 | S. cerevisiae deletion strains, strain wtn01, stronger effect = lower value 0.972 | S. cerevisiae strains, strain wild type, stronger effect = lower value 1
